Results: PubChem BioAssay AID1508622 (National Center for Advancing Translational Sciences (NCATS), 2021)
Calls of active or inactive are those of the source. Where a call stands in place of a potency, no number is given. Calls follow the shape of the dose curve; as a rule, active = well fitted activation curve with a large enough effect; inconclusive = small, poorly fitted or top-dose-only effect; inactive = no such curve, though single readings can be large or run the other way.

experiment: Confirmatory qHTS for Identification of Small Molecule Activators of Huntingtin-Antisense Promoter Activity; conditions: HEK293 HTT-AS promoter firefly luciferase reporter, 24 h; series mostly up to 57.5 µM
Summary of the method: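 2,500 luciferase reporter HEK293 cells/well; 24 h culture; cpds up to 57.5 uM final, PTC124 50 uM ctrl; 24 h, 37C; Dual-Glo FLuc reagent, 10 min RT; lum. Norm.: vehicle 0%, zero RLU -100%.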
Potency is read from the fitted curve at half-maximal effect.

Compound | Potency
Cc1cccc(C)c1NC(=O)c1ccc2nc(CCc3ccccc3)oc2c1 | inactive
COc1ccc(CCNC(=O)c2c(C)nn(-c3ccc(F)cc3)c2-n2cccc2)cc1OC | inactive
CCn1c(CN2CCCCC2)nc2cc(NC(=O)c3ccc([N+](=O)[O-])cc3)ccc21 | inactive
COc1ccc(C2=CC(c3ccccc3Cl)n3nc(-c4ccc(Cl)cc4)nc3N2)cc1 (centres undefined) | inactive
CCc1ccc2oc(C(=O)NCCc3ccc(OC)c(OC)c3)cc(=O)c2c1 | inactive
COCCn1c2c([n+](Cc3cnccn3)c1C)C(=O)c1ccccc1C2=O | inactive
COc1cccc(CNC(=O)c2cc3c(-c4ccccc4F)nn(C)c3s2)c1 | inactive
Cc1ccc(CN2CCC(CNC(=O)c3cnn(-c4ccccc4Cl)c3C3CCN(C(=O)OC(C)(C)C)CC3)CC2)cc1 | inactive
Cc1ccc(SCc2nc(-c3ccc(C(=O)NCC(C)c4ccccc4)cc3)oc2C)cc1 (centres undefined) | inactive
COc1cc(OC)cc(C(=O)Oc2c(Sc3ccccc3)c(C)nn2C(C)(C)C)c1 | inactive
Fc1cc(Br)ccc1Nc1c2c(nc3nc(-c4cccs4)nn13)CCCC2 | inactive
COc1cc(CCC(=O)NCc2ccc3c(c2)CCN3C(=O)c2ccccc2)cc(OC)c1OC | inactive
Cn1cc(CNCC2CCN(c3ncc(C(=O)NO)cn3)CC2)c2ccccc21 | inactive
COc1cc(NC(=O)NC(C)c2c(-n3cccc3)sc3c2CCCC3)cc(OC)c1OC (centres undefined) | inactive
COc1cccc(N2CCN(C(=O)c3cccc(-n4c(C)nc5cccnc54)c3)CC2)c1 | inactive
CC(C)C[C@@H](C=O)NC(=O)[C@H](CC(C)C)NC(=O)[C@H](CC(C)C)NC(=O)OCc1ccccc1 | inactive
COc1ccccc1NC(=O)CSc1nnc(NC(=O)Nc2ccc(C)cc2)s1 | inactive
Cc1ccc(Cl)cc1N1CCN(C(=O)CCS(=O)(=O)c2ccc3c(c2)oc(=O)n3C)CC1 | inactive
CCOc1ccc(S(=O)(=O)NCCc2sc3nc(-c4ccc(C)cc4)nn3c2C)cc1 | inactive
Cc1nc(Nc2n[nH]c3c2CN(C(=O)N[C@H](CN(C)C)c2ccccc2)C3(C)C)c2sccc2n1 | inactive

Compound | Potency
CCC(Oc1ccccc1)C(=O)N1CCN(Cc2cc(=O)n3nc(-c4cccc(C)c4)sc3n2)CC1 (centres undefined) | inactive
CCc1ccc(NC(=O)c2cc(S(=O)(=O)N3CCCCCC3)ccc2F)cc1 | inactive
Cc1cc(C)cc(NC(=O)CCCn2c3ccccc3c(=O)c3ccccc32)c1 | inactive
Cc1cccc(N2CCN(C(=O)C3CCCN(S(=O)(=O)c4ccc5c(c4)oc(=O)n5C)C3)CC2)c1C (centres undefined) | inactive
Cc1ccc2nc(SCc3nc(-c4ccccc4C)no3)[nH]c2c1 | inactive
O=C(C=Cc1ccc(CN(CCO)CCc2c[nH]c3ccccc23)cc1)NO | 2.13 µM (active)
O=C(CSc1nc(-c2ccc(F)cc2)[nH]c1-c1ccccc1)Nc1ccccc1 | inactive
Cc1cc(F)ccc1NC(=O)C1CCCN(C(=O)c2cnn(-c3ccccc3)c2-n2cccc2)C1 (centres undefined) | inactive
Cc1cccc(-c2nc(CSCC(=O)N3CCN(c4ccccc4)CC3)c(C)o2)c1 | inactive
CCOCc1cc(CN2CCN(c3ccccc3OC)CC2)c(O)c2ncccc12 | inactive
Cc1ccccc1-c1ccnc2c(-c3ccc(F)cc3)c(C)nn12 | inactive
CC(C)C1C(=O)Nc2ccc(S(=O)(=O)NCc3ccc(Cl)cc3)cc21 (centres undefined) | inactive
O=C(NCc1ccc(Cl)cc1)C1CCN(S(=O)(=O)c2ccc3c(c2)CCCN3C(=O)C2CCC2)CC1 | inactive
O=C1CCCc2cc(S(=O)(=O)NCC3CCC(C(=O)Nc4ccc(Cl)cc4)CC3)ccc2N1 (centres undefined) | inactive
Cn1c(COc2ccccc2C(C)(C)C)nc2ccccc21 | inactive
Fc1ccc(-c2csc(=Nc3cccc(C(F)(F)F)c3)n2Cc2ccc3c(c2)OCO3)cc1 | inactive
Cc1cc(Cl)ccc1OCC(=O)N1CCC(c2nc3ccccc3s2)CC1 | inactive
O=C(NCC(c1cccnc1)N1CCN(Cc2ccccc2)CC1)C(=O)Nc1ccc(Cl)cc1 (centres undefined) | inactive
COC(=O)[C@]12CCC(C)(C)C[C@@H]1[C@@H]1C(=O)C=C3[C@@]4(C)C=C(C#N)C(=O)C(C)(C)[C@@H]4CC[C@@]3(C)[C@]1(C)CC2 | inactive
